High-throughput results: PubChem BioAssay, National Center for Advancing Translational Sciences (NCATS)
The list is not random: actives were taken first. Their share in the collection is about 6.1%.
GBA activity = Glucocerebrosidase; Lysosomal acid glucosylceramidase (Homo sapiens), P04062; purified enzyme, resorufin glucoside fluorescence (screen aimed at inhibitors), 20 min; Potency, µM; 1.1% of 48,000 active; in the data active = potency below about 15 µM; inconclusive = mostly about 16 µM to 33 µM;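 note: the screen sought inhibitors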
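Compounds titrated against 0.2 nM normal enzyme, 30 uM resorufin beta-D-glucopyranoside substrate, citrate/phosphate buffer with taurocholate and tween-20, pH 5.9. Reaction ran 20 min at room temperature; fluorescence (Ex 548/Em 600) gave AC50.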
HEK293 cAMP ctrl = qHTS Assay for Agonists of the Thyroid Stimulating Hormone Receptor: Activators of Intracellular cAMP Concentrations in Parental HEK 293; 2.5% of 73,000 active; parental HEK293 CNG cAMP sensor, membrane potential fluorescence; AID 938, 2007; Potency, µM (series often up to 57.1 µM), for inactives: at the top dose activation, most hits filed as activators; note: % of control where 0% means no effect; nearly all actives have a fitted effect of over 55% in size
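Parental HEK 293 cells stably expressing a cAMP-gated CNG channel were loaded with membrane potential dye containing 100 uM RO 20-1724 for 60 min. Compound added for 30 min; depolarization read as fluorescence intensity at 590 nm.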
TSHR agonist = qHTS Assay for Agonists of the Thyroid Stimulating Hormone Receptor | Potency, µM (highest dose often 57.1 µM), for the others: at the top dose activation, actives largely listed as activators | Thyrotropin receptor (Homo sapiens), P16473 | HEK293-CNG-TSHR cells (CNG channel as cAMP sensor), membrane potential dye, cAMP | 0.48% of 73,000 active; active = well fitted activation curve with a large enough effect in the main read-out, with a control signal flat, not every such curve was filed as active; inconclusive = small, poorly fitted or top-dose-only effect, or a change in a side signal; inactive = no such curve, though single readings can be large or run the other way; % of control where 0% means no effect;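 note: the control signal comes from parental cells without the receptor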
Target sequence (P16473 whole entry, looked up): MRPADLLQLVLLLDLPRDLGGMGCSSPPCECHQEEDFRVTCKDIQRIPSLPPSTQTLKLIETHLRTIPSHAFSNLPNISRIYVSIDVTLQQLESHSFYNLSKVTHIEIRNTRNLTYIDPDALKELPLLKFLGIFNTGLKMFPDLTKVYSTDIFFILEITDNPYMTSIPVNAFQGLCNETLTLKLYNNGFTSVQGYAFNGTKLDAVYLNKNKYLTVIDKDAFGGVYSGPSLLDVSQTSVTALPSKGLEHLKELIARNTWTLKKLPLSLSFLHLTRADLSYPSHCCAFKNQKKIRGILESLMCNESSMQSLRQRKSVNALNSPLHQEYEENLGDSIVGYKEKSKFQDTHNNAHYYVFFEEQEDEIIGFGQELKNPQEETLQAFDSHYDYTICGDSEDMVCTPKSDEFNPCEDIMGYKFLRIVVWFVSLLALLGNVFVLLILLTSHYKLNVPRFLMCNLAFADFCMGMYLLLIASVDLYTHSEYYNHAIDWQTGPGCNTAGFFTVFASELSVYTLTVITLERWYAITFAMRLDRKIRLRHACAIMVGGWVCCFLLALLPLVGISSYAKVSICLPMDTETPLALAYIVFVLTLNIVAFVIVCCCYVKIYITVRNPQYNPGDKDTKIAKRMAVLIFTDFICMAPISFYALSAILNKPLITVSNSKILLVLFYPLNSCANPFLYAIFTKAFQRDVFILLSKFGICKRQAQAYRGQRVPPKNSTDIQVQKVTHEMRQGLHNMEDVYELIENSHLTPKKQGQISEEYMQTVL
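HEK 293 cells stably expressing TSHR and a modified CNG channel, with CNG-only parental cells as counterscreen, were preloaded 60 min at room temperature with membrane potential dye containing 100 uM RO 20-1724. Compound exposure was 30 min, and depolarization was read as fluorescence at 590 nm.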
ERK AVP inh = qHTS Assay for Inhibitors of the ERK Signaling Pathway using a Homogeneous Screening Assay | Potency, µM (series often up to 57.5 µM), for inactives: at the top dose activity, negative = inhibition, hits mostly inhibitors | AID 995, 2007 | 0.99% of 72,000 active | HEK293-V1b, vasopressin-stimulated pERK AlphaScreen; note: % is set by controls: 0 for no effect and ±100 for the full control effect; nearly all actives have a fitted effect of over 55% in size
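qHTS, compounds titrated on V1b-expressing HEK293 cells. Preincubation 30 min at 37C, vasopressin 25 nM for 5 min, lysis 10 min, bead incubation 5 hr at room temperature.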
PK Bst = Pyruvate Kinase; purified pyruvate kinase, luminescence ATP production; ribose 5-phosphate activator present at AC10; Potency, µM; 1.2% of 51,000 active; AID 361, 2006; in the data active = potency below about 11 µM; inconclusive = mostly about 12 µM to 25 µM;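 the screen sought inhibitors and activators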;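 note: scaled between full activation by ribose 5 phosphate and full inhibition by luteolin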
FLuc inh = qHTS Assay for Inhibitors of Firefly Luciferase. Luciferin 4-monooxygenase (Photinus pyralis), P08659. purified firefly luciferase, luminescence, 8 min. Potency, µM (series often up to 57.1 µM), for inactives: top-dose activity change, negative = inhibition, most hits filed as inhibitors. 2.2% of 72,000 active. AID 411, 2009; note: % is set by controls: 0 for no effect and ±100 for the full control effect; nearly all actives have a fitted effect of over 40% in size
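Inhibition of light generation by firefly luciferase from ATP and luciferin was profiled with concentration-response curves per sample, ATP held at 10 uM within the enzyme's linear range. Plates were read by luminescence after an 8-minute ambient incubation.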
* hit, by the source's call; i = inactive; ? = inconclusive; . = not tested or not shown; ! = a repeat was not active; [ ] = another dose, or the depositor's remark. Unless noted, calls come from the whole dose curve; as a rule, active = well fitted curve in the direction sought with a large enough effect; inconclusive = small, poorly fitted or top-dose-only effect, or another doubt; inactive = no such curve, though single readings can be large; an effect the other way counts as inactive or inconclusive. Potency is the fitted concentration of half-maximal effect.

SMILES	GBA activity	HEK293 cAMP ctrl	TSHR agonist	ERK AVP inh	PK Bst	FLuc inh
COc1ccc(OC(=O)c2cc3ccccc3o2)cc1	.	.	.	.	?	7.9µM*
O=c1cc(CSc2nnc(-c3cccs3)n2Cc2ccccc2)nc2sc3ccccc3n12	.	10µM*	?	13%	>57	-5%
CCN(CC(=O)O)C(=O)c1cccnc1	.	0%[11.4 µM]	-5%[11.4 µM]	3%[11.5 µM]	.	2%[11.4 µM]
Cc1ccc2c(COn3nnc4ccc(S(=O)(=O)N(C)C)cc43)cc(=O)oc2c1C	11*	?	?	1%	>57	-41%
O=C1CCCC=C1[C@@H](O)COCc1ccccc1	.	7%[11.4 µM]	7%[11.4 µM]	7%[11.5 µM]	.	0%[11.4 µM]
CCOC(=O)N/N=C1/C[C@@H](O)[C@@H](O)[C@@H]2[C@@H]3C(=O)N(CC)C(=O)[C@H]3CC[C@@H]12	.	1%[11.4 µM]	-2%[11.4 µM]	-9%[11.5 µM]	.	-1%[11.4 µM]
CCn1c(SCC(=O)Nc2cccc(NC(C)=O)c2)nnc1C(C)C	>77	6%	0%	-17%	>57	1%
CCOC(=O)C1CCN(S(=O)(=O)c2cccc(-c3cn4cccc(C)c4n3)c2)CC1	>77	?	?	20µM*	>57	-11%
CCCn1c(=O)[nH]c2nc(-c3ccc(S(=O)(=O)O)cc3)[nH]c2c1=O	.	9%	.	-25%	.	1%
CC1=C(C(=O)N(C)Cc2ccccc2)C2(CCC(C)CC2)OC1=O (stereo not given)	.	6.3µM*	?	40%	.	2%
COc1cccc(-c2ccc3ncnc(NC4CC4)c3c2)c1	.	25%	.	?	.	-3%[2.29 µM]
CC(CCN)(CCN)[N+](=O)[O-]	.	8%[11.4 µM]	6%[11.4 µM]	1%[11.5 µM]	.	0%[11.4 µM]
c1ccc(Nc2ncncc2-c2ccc3c(c2)OCO3)cc1	.	?	?	-29%	.	1%[2.29 µM]
Oc1ccc(-c2nc3ccccn3c2NCc2ccc3c(c2)OCO3)cc1	0.89*	-31%	?	?	.	-7%
COCCCn1cnc2oc3nc4ccccc4nc3c2c1=O	>77	0%	-6%	-18%	.	25µM*
O=C(c1ccncc1)N1CCC2(CC1)CCN(c1ccncc1)CC2	.	2%	-2%	4%	.	1%[11.4 µM]
COc1cccc(-c2nc(=S)c3c(n2Cc2ccco2)CCCC3)c1	>77	?	?	-14%	>57	-4%
O=C(O)CCCCCC[C@@H]1C(=O)NC(=O)N1CC[C@@H](O)C1CCCCC1	.	2µM*	?	.	.	-3%
CCCn1c(NC(=O)c2ccccc2)nc2ccccc21	>77	?	?	12%	>57	-46%
COc1ccc(-c2nc3cnc(N4CCOCC4)nc3n(-c3ccc(OC)cc3)c2=O)cc1	.	1%	-3%	37%	.	0%[11.4 µM]
COC(=O)c1[nH]c2cc(OC)c(OC)cc2c1NC(=O)c1cccc(OC)c1	>77	-32%	?	-14%	i	7.9µM*
CCNc1oc(COc2cccc(C)c2)nc1C#N	>77	?	?	-8%	>57	-6%
CCc1nnc(NC(=O)CCC(=O)N2CCN(Cc3ccccc3)CC2)s1	>77	8%	24%	-3%	.	13µM*
O=c1c(-c2ccc(O)cc2)coc2cc(O)ccc12	.	1%	-3%	4%	.	10µM*!
O=C(COC(=O)C12CC3CC(CC(O)(C3)C1)C2)NC(=O)NCc1ccco1	>77	2%	-9%	9%	>57	-1%
Cc1ccc(-c2nnc3n2N=C(c2ccc(Br)cc2)CS3)cc1	.	15%	11%	-15%	.	-5%
O=C(Nc1ccc(OC(F)(F)F)cc1)C1=NCCN1	2*	?	?	-4%	i	10µM*
Cc1ccc(-c2nc3ccccc3[nH]2)cc1NC(=O)c1ccco1	>77	13%	4%	-5%	i	20µM*
C[C@]12CC[C@H]3c4ccc(O)cc4CC[C@@H]3[C@H]1CC[C@@H]2OC(=O)CCc1ccccc1	.	5%[11.4 µM]	0%[11.4 µM]	10%[11.5 µM]	.	2%[11.4 µM]
